Inconclusive results are not listed. Calls of active or inactive are those of the source. Calls come from the whole dose curve; as a rule, active = well fitted curve in the direction sought with a large enough effect; inconclusive = small, poorly fitted or top-dose-only effect, or another doubt; inactive = no such curve, though single readings can be large or run the other way.
Each compound was assayed against Polyunsaturated fatty acid lipoxygenase ALOX15 (Homo sapiens) (UniProt P16050) (assay: Counterscreen qHTS for inhibitors of human arachidonate 12S-lipoxygenase (ALOX12): ALOX15 Assay). Conditions: purified ALOX15 enzyme activity; series mostly up to 110 µM; activity change, negative = inhibition: at the top concentration.
Polyunsaturated fatty acid lipoxygenase ALOX15 (Homo sapiens), sequence (P16050 whole entry, looked up): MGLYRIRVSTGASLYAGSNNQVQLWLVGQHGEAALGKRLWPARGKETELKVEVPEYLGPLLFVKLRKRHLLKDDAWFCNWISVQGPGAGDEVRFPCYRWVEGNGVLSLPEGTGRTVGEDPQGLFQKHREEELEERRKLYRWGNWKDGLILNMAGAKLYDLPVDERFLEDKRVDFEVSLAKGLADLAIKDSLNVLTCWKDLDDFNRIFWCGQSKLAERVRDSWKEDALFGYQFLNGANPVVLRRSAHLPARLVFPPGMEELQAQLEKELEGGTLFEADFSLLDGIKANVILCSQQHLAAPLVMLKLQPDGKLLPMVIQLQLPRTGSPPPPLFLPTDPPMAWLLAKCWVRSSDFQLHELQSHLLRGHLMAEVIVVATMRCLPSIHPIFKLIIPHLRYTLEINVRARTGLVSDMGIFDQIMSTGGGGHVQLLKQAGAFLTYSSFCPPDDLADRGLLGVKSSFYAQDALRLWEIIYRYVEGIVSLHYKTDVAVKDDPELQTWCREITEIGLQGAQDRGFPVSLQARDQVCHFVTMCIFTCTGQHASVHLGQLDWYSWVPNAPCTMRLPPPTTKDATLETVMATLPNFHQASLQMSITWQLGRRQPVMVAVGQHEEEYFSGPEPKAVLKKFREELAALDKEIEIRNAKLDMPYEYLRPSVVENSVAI
Summary of the method: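 Xylenol orange–ferric complex formation, read as the 573 nm to 405 nm absorbance ratio, tracks product from 50 uM arachidonic acid turned over for 30 min at RT. Enzyme is 40 nM ALOX15, pH 7.5 HEPES buffer, compound-preincubated 15 min.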
Note: 0% is about no effect.

| SMILES | activity change, negative = inhibition |
| --- | --- |
| O=C(N1CCCCC1)N1CCCC1c1nnc2n1CCNC2 (configuration not stated) | -11.3% (inactive) |
| CN1CC(=O)N(c2ccccc2F)Cc2c(NC3CCNCC3)ncnc21 | -20.5% (inactive) |
| NCCCC(=O)N1CCC2(CC1)CN(C(=O)Cc1ccc(Cl)cc1)CCO2 | -7.31% (inactive) |
| CCOCCCNc1ncnc2c1CN(C1CCCNCC1)C(=O)CN2C (configuration not stated) | 1.99% (inactive) |
| Cc1ccc(C(=O)N2CCC(N3Cc4ccccc4C3=O)CC2)cc1 | 9.7% [at 146 µM] (inactive) |
| CN1CC(=O)N(C2CCNCC2)Cc2c1ncnc2N1CCc2ccccc2C1 | -21.4% (inactive) |
| CC1CCCN(c2ncnc3c2CN(C2CCCNCC2)C(=O)CN3C)C1 (configuration not stated) | -9.24% (inactive) |
| CC1CCCN1c1ncnc2c1CN(C1CCCNCC1)C(=O)CN2C (configuration not stated) | -14.6% [at 146 µM] (inactive) |
| CN1CC(=O)N(C2CCNC2)Cc2c(NCCCN3CCCCC3)ncnc21 (configuration not stated) | -20.5% (inactive) |
| CC1C=CC(C)N1c1ncnc2c1CN(C1CCNCC1)C(=O)CN2C (configuration not stated) | 1.91% [at 146 µM] (inactive) |
| COc1ccccc1-c1cccc(CN)c1 | 18.8% [at 233 µM] (inactive) |
| CC(C)OCCCNC(=O)c1cc(C2CC2)nc2onc(C3CCCN3)c12 (configuration not stated) | -5.04% (inactive) |
| O=C1NCc2ccccc2CC12CCN(Cc1ccc(F)cc1O)C2 (configuration not stated) | -3.81% [at 146 µM] (inactive) |
| COc1cc(CN2CCCCC23Cc2ccccc2CNC3=O)ccc1F (configuration not stated) | -15.7% (inactive) |
| O=C1c2ccccc2CN1C1CCN(Cc2cccc3ccccc23)CC1 | -4.22% (inactive) |
| CC(C)NC(=O)N1CCC(c2nnc3n2CCNC3)CC1 | 6.45% [at 146 µM] (inactive) |
| O=c1[nH]c(C2CCCN(Cc3ccc(-c4ccccc4)cc3)C2)nc2ccc(F)cc12 (configuration not stated) | -25.5% (inactive) |
| FC(F)(F)c1cccc(C2=NOC3(CCN(Cc4ccsc4)C3)C2)c1 (configuration not stated) | -6.94% (inactive) |
| NCc1ccc(-c2cccc(C(F)(F)F)c2)cc1 | 29.9% [at 146 µM] (inactive) |

| SMILES | activity change, negative = inhibition |
| --- | --- |
| CCCN1CCCC2(Cc3ccccc3CN(C(=O)Cc3ccccc3)C2)C1 (configuration not stated) | -27.1% (inactive) |
| O=C1NCc2ccccc2CC12CCN(Cc1ccc(Cl)o1)C2 (configuration not stated) | -3.87% [at 146 µM] (inactive) |
| CNCc1sc2ccccc2c1C | -9.89% [at 233 µM] (inactive) |
| CC(C)(C)OC(=O)N1CC(Nc2cccc(Oc3ccccc3)c2)C1 | -2.09% [at 146 µM] (inactive) |
| CCOCCNc1ncnc2c1CN(C1CCCNC1)C(=O)CN2C (configuration not stated) | -28.1% (inactive) |
| CN1CC(=O)N(C2CCNCC2)Cc2c1ncnc2N1CCCCC1 | -12.3% (inactive) |
| FC(F)(F)c1cccc(C2=NOC3(CCN(Cc4ccccc4)C3)C2)c1 (configuration not stated) | -12.7% (inactive) |
| O=C(c1ccccc1F)N1CCn2c(nnc2C2CCNCC2)C1 | 0.837% [at 146 µM] (inactive) |
| CC(=O)N1Cc2ccccc2CC2(CCCCN2Cc2ccccn2)C1 (configuration not stated) | 12% (inactive) |
| CN1CC(=O)N(C2CCCNC2)Cc2c(NC3CCCCC3O)ncnc21 (configuration not stated) | -26% (inactive) |
| O=C1NCc2ccccc2CC12CCCN2Cc1ccc(O)cc1O (configuration not stated) | 8.91% [at 146 µM] (inactive) |
| COc1ccc(-n2nc3n(c2=O)CCN(C(=O)c2ccccn2)C3)cc1 | -10.8% [at 146 µM] (inactive) |
| Cc1ccc(CN2CC3(Cc4ccccc4NC3=O)C2)cc1 | 67.4% [at 146 µM] (inactive) |
| O=C(O)C1=NOC2CN(Cc3c(F)cccc3Cl)CC12 (configuration not stated) | -9.49% [at 146 µM] (inactive) |
| O=C(c1cc(C2CC2)nc2onc(C3CCCN3)c12)N1CCOCC1 (configuration not stated) | -29.9% (inactive) |
| O=C(NC1CCNCC1)c1cc(C2CC2)nc2onc(C3CCCN3)c12 (configuration not stated) | -15.5% (inactive) |
| CN1CC(=O)N(C2CCCNCC2)Cc2c(NCC3CC3)ncnc21 (configuration not stated) | 2.11% (inactive) |
| CN1CC(=O)N(C2CCNCC2)Cc2c(NCCOc3ccccc3)ncnc21 | -4.67% (inactive) |
